High-throughput results as filed in PubChem BioAssay.
The list is not random: actives were taken first. Their share in the collection is about 12%.
Insulin prom up – MIN6 insulin promoter up-regulation. z-score at 5 µM. MIN6 insulin promoter-GFP reporter, high-content imaging; stronger effect = higher value. 0.3% of 190,000 active;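 active = z-score above 3 at 5 µM with at least 500 cells counted in the well; inconclusive = wells under 500 cells, flagged as cytotoxic or low count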
Insulin prom inh – TRM-6 insulin promoter activity inhibition; TRM-6 cells (human fetal islet line), insulin promoter-eGFP reporter, imaging; reporter expression induced with tamoxifen; 0.9% of 130,000 active; inhibition, % at 2 µM;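 active = inhibition above the mean plus 3 SD, with well images judged a real hit on visual review, cut at about 60% in these data, passing the limit was not always enough; inconclusive = inhibition over the cutoff but images rejected on review; inactive = inhibition not above the cutoff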
WT yeast gro inh – growth inhibition of WT yeast, mitochondrial fusion screen | mitochondrial fusion phenotypic screen, WT strain | inhibition, % at 10 µM | 2.1% of 190,000 active | AID 1362; in the data active = inhibition above about 58%; tested in S. cerevisiae
L major viab – inhibitors of Leishmania major promastigote growth; AID 1063; 9% of 200,000 active; inhibition, % at 10 µM; Leishmania major promastigotes, resazurin fluorescence viability; in the data active = inhibition above about 50%;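 note: promastigotes grown with compound for 44 hours at 28 °C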
ROMK primary – modulators of human ROMK potassium channel; Tet-inducible ROMK, thallium flux fluorescence; actives lie on both sides; B-score at 10 µM; 2% of 130,000 active; AID 1918;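 active = signal ratio slope over the read window, or its plate-corrected B-score, at least 3 SD from the plate mean, either direction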;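 note: B-score of the F/F0 ratio slope over 7 to 12 s after thallium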
Target sequence (P48048 whole entry, looked up): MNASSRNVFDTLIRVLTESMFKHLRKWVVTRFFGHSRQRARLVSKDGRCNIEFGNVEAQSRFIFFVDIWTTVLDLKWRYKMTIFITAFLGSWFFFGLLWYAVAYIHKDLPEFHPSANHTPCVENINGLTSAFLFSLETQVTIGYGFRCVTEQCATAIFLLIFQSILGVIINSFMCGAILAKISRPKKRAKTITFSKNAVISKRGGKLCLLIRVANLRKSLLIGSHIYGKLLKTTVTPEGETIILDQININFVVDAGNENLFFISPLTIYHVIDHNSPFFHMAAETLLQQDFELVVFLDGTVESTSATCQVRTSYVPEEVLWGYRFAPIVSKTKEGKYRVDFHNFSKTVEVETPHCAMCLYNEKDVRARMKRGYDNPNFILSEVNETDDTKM
Cl transport mod – modulates chloride dependent transport by human KCC2; Q9H2X9; KCC2 cells, thallium flux FluoZin-2 fluorescence; B-score of Tl+ flux slope (higher = more flux/activation; lower = inhibition) at 10 µM; 2.2% of 190,000 active; AID 1456;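 active = thallium flux slope and its plate-corrected score both differing from the plate sample mean at a set confidence after two filtering rounds, in either direction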;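 note: slope of fluorescence scaled to starting intensity during 10 to 20 s after thallium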
ROMK hit retest – retested hit modulating human ROMK potassium channel. shares compounds with ROMK primary. ROMK thallium flux, fluorescence ratio; stronger effect = lower value. normalized thallium flux (F/F0 slope) at 10 µM. 54% of 3,000 active. AID 1917;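 active = Flux at 10 µM at least 3 SD below or above vehicle control mean in one or both replicates; inconclusive = no clear call, values can overlap the other calls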
Each line names hits and unclear results; the compound was inactive in the other large screens (follow-up assays come after a bar, where shown).

NC(=S)NN=C(Cc1ccccc1)Cc1ccccc1	none
O=C(Nc1cccc(S(=O)(=O)N2CCCCC2)c1)c1ccc2c(=O)n3c(nc2c1)CCCCC3	none (no result: Insulin prom inh, ROMK primary) | ROMK hit retest 0.064
CC(=O)c1cccc(NC(=S)N2c3ccccc3CC2C)c1 (stereo not given)	none
CCCC(=O)Nc1nnc(-c2ccc(Cl)s2)o1	none (no result: Insulin prom inh, ROMK primary, Cl transport mod)
COCCNC(=O)c1cc(C(=O)CC(C)C)c[nH]1	none
O=C(CNS(=O)(=O)c1ccc(Br)s1)NC1CCCc2ccccc21 (stereo not given)	ROMK primary -3.8 | ROMK hit retest 0.067
O=C1Nc2ccccc2/C1=C/C(=O)c1cccs1	L major viab 100, ROMK primary -5.6 (no result: WT yeast gro inh) | ROMK hit retest 0.039
O=C(NCc1cccnc1)/C(=C\c1ccc(-c2ccc(Cl)c(Cl)c2)o1)S(=O)(=O)c1ccccc1	L major viab 100, ROMK primary -5.1 | ROMK hit retest 0.056
Cc1ccc(NC(C#N)c2ccccc2OCc2ccccc2)cc1 (stereo not given)	none (no result: Insulin prom inh, ROMK primary) | ROMK hit retest inactive
CCOc1nc2ccccc2cc1C=O	ROMK primary 5.3 (no result: Insulin prom inh) | ROMK hit retest 0.12
O=C(Cn1cccc1C(=O)c1ccccc1)NCc1ccco1	none (no result: Cl transport mod)
CCOC(=O)C1(CC2CCCCO2)CCN(Cc2ccccc2-c2ccco2)CC1 (stereo not given)	none (no result: Insulin prom up, Insulin prom inh)
COc1ccc(S(=O)(=O)NC(N)=NCCc2ccccc2)cc1	none (no result: Insulin prom up, Insulin prom inh)
CCOc1ncccc1C(=O)N1CCN(c2cccc(C)c2C)CC1	ROMK primary 7.3 (no result: Insulin prom up, Insulin prom inh) | ROMK hit retest inactive
Cc1ccc(C(C)C)c(OCc2nn(CC(=O)c3ccc(OC(F)F)cc3)c3[n+]2CCCCC3)c1	L major viab 99.1, ROMK primary -4.15 (no result: Insulin prom inh) | ROMK hit retest 0.0549
OC(COC(c1ccc(Cl)cc1)c1ccc(Cl)cc1)CN1CCCC1 (stereo not given)	L major viab 100, ROMK primary -3.9 | ROMK hit retest 0.057
CCCC1Cc2c(sc3ncnc(N)c23)CO1 (stereo not given)	none (no result: Cl transport mod)
CC(=O)c1c(-c2ccc(Cl)cc2Cl)noc1C	none (no result: Insulin prom inh, WT yeast gro inh, L major viab, ROMK primary)
COc1cc(C2C(C#N)=C(N)Oc3cc(O)ccc32)cc(OC)c1OC (stereo not given)	none (no result: Insulin prom up, ROMK primary)
COc1ccc(NC(=O)Cc2c(O)c3ccccc3[nH]c2=O)cc1	none (no result: ROMK primary)
CC1CN(C(=O)c2ccc(COc3ccccc3Br)o2)CC(C)O1 (stereo not given)	none (no result: Insulin prom inh)
C=CCN1C=CC(=CC=C(C#N)C#N)C=C1	ROMK primary -7.5 (no result: Insulin prom up, Insulin prom inh, WT yeast gro inh, L major viab) | ROMK hit retest 0.034
Fc1ccc(C2CC(c3cccs3)=NN2c2ccccc2)cc1 (stereo not given)	none
COc1ccc(-c2n[nH]c(=S)n2/N=C/C=C\c2ccccc2OC)cc1	none (no result: Insulin prom inh, ROMK primary)
Cc1cccc(C)c1N(CC(=O)N1CCN(c2ccccc2F)CC1)S(C)(=O)=O	none
O=C(/C=C/c1cccs1)c1ccc(N2CCOCC2)cc1	ROMK primary 2.5 (no result: Insulin prom inh) | ROMK hit retest inactive
Cc1nn(CCC(=O)NNC(=S)Nc2ccccc2)c(C)c1Br	none (no result: ROMK primary)
N#CC1=C(N)C(C#N)(C#N)[C@H](c2ccncc2)[C@H]2CC3(CC=C12)OCCO3	ROMK primary -3.8 | ROMK hit retest inconclusive
CCOC(=O)CSc1nnc(-c2ccoc2C)n1-c1ccc(C)cc1	none (no result: ROMK primary)
O=C(CN1CCN(c2ccccn2)CC1)Nc1cccc(S(=O)(=O)N2CCCC2)c1	none (no result: Insulin prom inh, Cl transport mod)
NC(=O)c1ccc(NC(=O)COC(=O)C2(c3ccccc3F)CCCC2)cc1	ROMK primary -13 | ROMK hit retest inactive
CCOC(=O)c1cnc2c(cnn2C)c1NCCCn1ccnc1	ROMK primary -2.94 (no result: Insulin prom inh) | ROMK hit retest inactive
O=C1CC(SC(=Nc2ccccc2)Nc2ccccc2)C(=O)N1c1ccc(Cl)cc1 (stereo not given)	none (no result: ROMK primary, Cl transport mod)
O=S(=O)(c1cccc(S(=O)(=O)N2CCCC2)c1)c1cccc(S(=O)(=O)N2CCCC2)c1	ROMK primary -5.7 (no result: Insulin prom inh) | ROMK hit retest 0.066
CCCOC(=O)c1ccc(OCC(O)CN2CCN(C(=O)c3ccccc3)CC2)cc1 (stereo not given)	none (no result: ROMK primary)
O=C(Nc1ccc(F)cc1)Nc1ccccc1N1CCCCC1	none (no result: Insulin prom inh, WT yeast gro inh, L major viab, ROMK primary)
COc1ccccc1-c1cc(C(=O)Nc2cccnc2)no1	ROMK primary 5.1 (no result: Insulin prom inh) | ROMK hit retest inactive
O=C(/C(=C/c1cccnc1)n1ccnc1)c1ccc(Cl)cc1Cl	ROMK primary -5.6 (no result: Insulin prom inh, WT yeast gro inh, L major viab) | ROMK hit retest 0.03
Cc1ccc(C)n1-c1ccc(-n2cnnn2)cc1	none (no result: ROMK primary) | ROMK hit retest 0.057
CCCN(CCC)C(=O)c1cc2c(=O)[nH]c3ccc(C)cc3c2s1	ROMK primary -4.2 | ROMK hit retest inactive
O=[N+]([O-])c1cc(S(=O)(=O)N2CCCCCC2)ccc1F	none (no result: Insulin prom inh, ROMK primary) | ROMK hit retest 0.054
CCN(CC)c1ccc(/C=C2\C(=O)N(c3nnc(C)c(=O)[nH]3)N=C2C)cc1	none (no result: Insulin prom inh, WT yeast gro inh, L major viab, ROMK primary) | ROMK hit retest 0.029
O=C(CSc1nnc(SCc2ccc(Cl)cc2)s1)N/N=C/c1ccc(C(=O)O)cc1	none (no result: Insulin prom inh, WT yeast gro inh, L major viab)
CCCC(=O)Nc1nc(C)c(-c2csc(Nc3ccccc3C)n2)s1	ROMK primary -15 (no result: Insulin prom inh) | ROMK hit retest inconclusive
O=C(CNC(=O)c1ccc(Cl)cc1Cl)OCc1nc2ccccc2s1	none
CCN(CC)c1ccc(/C=C2/C(=O)ON=C2C)cc1	ROMK primary -5.7 | ROMK hit retest 0.036
Clc1cc(Br)ccc1OCCCNCc1ccccc1	L major viab 99, ROMK primary -4.3 | ROMK hit retest 0.059
O=C(N/N=C/c1cccc(Oc2ccc([N+](=O)[O-])cc2[N+](=O)[O-])c1)c1cncc(Br)c1	none (no result: ROMK primary)
COc1ccc(OCC(=O)N2CCN(C(=O)c3ccco3)CC2)cc1	none (no result: ROMK primary)
Nc1ccccc1SCc1csc(-c2ccc(Cl)cc2)n1	none (no result: Insulin prom inh, WT yeast gro inh, L major viab, ROMK primary)
C=CC[n+]1c(C)csc1Nc1cccc(Br)c1	none (no result: Insulin prom inh)
O=C1c2ccccc2S(=O)(=O)N1CC1CC(c2ccccc2)=NO1 (stereo not given)	ROMK primary 2.1 (no result: Cl transport mod) | ROMK hit retest 0.068
CC(C)(C)c1cc(C(=O)NNc2cccc(Cl)c2)n(Cc2ccccc2)n1	none (no result: Insulin prom inh, WT yeast gro inh, L major viab, ROMK primary) | ROMK hit retest 0.057
Cc1ccc(C)c(NS(=O)(=O)c2ccc(NC(=O)CSc3ccc(Cl)cc3)cc2)c1	none (no result: ROMK primary)
CN(C(=O)c1cnc(N2CCN(c3ncccn3)CC2)c2ccccc12)c1ccc(Cl)cc1	none (no result: Insulin prom inh)
COc1cc(CNCCCN2CCOCC2)cc(Br)c1OCc1ccc(Cl)cc1	L major viab 100, ROMK primary -3.8 (no result: Insulin prom inh) | ROMK hit retest inconclusive
CCOc1ccc(NC(=O)N[C@@H](CCSC)C(=O)OC)cc1	ROMK primary 2.4 | ROMK hit retest inconclusive
Cc1nn(Cc2ccc(F)cc2)c(C)c1NC(=O)c1cnn2c1NC(c1cccs1)CC2C(F)(F)F (stereo not given)	none
